MARV entry inh = inhibitors of Marburg virus binding or cell entry. Marburg virus pseudotyped entry inhibition, cell reporter. Potency, µM (titrated, usually from 37.8 µM), without a hit: at the highest dose activity change, negative = inhibition, usual class: inhibitors. 300,000 compounds, 1.8% hits; calls by dose curve; tested in HEK293 cells
HCV inh = HCV inhibition; 340,000 compounds, 3.4% hits; AID 651820; Huh7.5.1 HCVcc-Cre infection, luciferase reporter, 44 h; Potency, µM (series often up to 41.8 µM), for inactives: at the top dose activity change, negative = inhibition, hits mostly inhibitors; active means well fitted inhibition curve with a large enough effect; inconclusive means small, poorly fitted or top-dose-only effect, or another doubt; inactive means no such curve, though single readings can be large or run the other way
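1,000 cells/well; 4 h culture; + compound; + HCVcc-Cre (~0.5 moi); 44 h; luciferase substrate, RT 15 min; read 15 sec.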
FMDV antiviral = foot and mouth disease virus antiviral activity; FMDV antiviral cell-based qHTS; Potency, µM (highest dose often 57.9 µM), inactives show at the highest dose activity change, negative = inhibition, hits mostly inhibitors; 410,000 compounds, 1.2% hits; calls by dose curve; tested in HEK293T cells; further: read-out not given here; nearly all actives have a fitted effect of over 45% in size
VACV mCherry inh = inhibitors of vaccinia virus infection (mCherry reporter signal) | Vaccinia virus mCherry reporter infection, fluorescence | 310,000 compounds, 0.63% hits | Potency, µM (titrated, usually from 36.5 µM), without a hit: at the top dose activity change, negative = inhibition, hits mostly inhibitors; calls by dose curve; tested in A549 cells; further: nearly all actives have a fitted effect of over 35% in size
LASV entry inh = Lassa virus entry inhibition. Lassa virus pseudotype entry inhibition, cell reporter. Potency, µM (top dose mostly 37.9 µM), for the others: at the highest dose activity change, negative = inhibition, hits mostly inhibitors. 300,000 compounds, 1.2% hits; calls by dose curve; tested in HEK293 cells; further: nearly all actives have a fitted effect of over 50% in size
VACV Venus inh = inhibitors of vaccinia virus (Venus reporter); 330,000 compounds, 0.46% hits; Potency, µM (highest dose often 36.5 µM), without a hit: at the highest dose activity change, negative = inhibition, actives largely listed as inhibitors; AID 720580; Vaccinia virus Venus reporter expression, fluorescence; calls by dose curve; tested in A549 cells; further: nearly all actives have a fitted effect of over 30% in size
The depositor's hits bear a star; i = inactive; ? = inconclusive; / = no result given; [ ] = another dose, or the depositor's remark. The list is not random: actives were taken first. Their share in the collection is about 5.3%. On the % scale 0 is the no-effect control and ±100 the full control effect; potency means the concentration at half of the fitted maximal effect.

SMILES	MARV entry inh	HCV inh	FMDV antiviral	VACV mCherry inh	LASV entry inh	VACV Venus inh
Cc1cccc(C)c1NC(=O)CSc1ncnc2[nH]ncc12	1%	1%	-17%	?	1%	-19%
C#CCn1c(C)cc(C)c(S(=O)(=O)c2ccccc2)c1=O	5%[46.1 µM]	4%	58%	-4%	10%	-9%
COc1ccc(CCNCc2cc(C)n(-c3ccc(OC)cc3)c2C)cc1	/	-19%	-2%	-13%	/	-14%
COc1ccc(Cn2ccnc2SCC(=O)NC2CCCCC2)cc1	-15%	/	-9%	-5%	?	-17%
C[C@@H]1C[C@@H](CC(=O)NCC2Cc3cccc(-c4ccncc4)c3O2)NC(=S)N1 (some centres not stated)	/	/	8%	i	/	-26%
CC(C)C[C@H]1CN=C(Nc2ccccc2)N1CC1CCC(C(C)(C)C)CC1 (some centres not stated)	/	11µM*	?	28µM*	/	?
CC(C)CN(CC(C)C)c1ccc(/C=C/c2nc3ccccc3s2)cc1	/	/	/	-25%	/	10%
Cc1nc(-c2cccc(NC(=O)C(C)Oc3ccccc3)c2)cs1 (configuration not stated)	-2%	?	-5%	0%	8.9µM*	-18%
C(=C\c1ccco1)/c1nc2ccccc2[nH]1	/	-10%	0%	-23%	/	?
CCCSc1nc2cc(OC)c(OC)cc2c(=N)n1CCCN1CCOCC1	14µM*	11µM*	-20%	?	?	?
O=C(c1ccccc1)N1CCN(C(=O)c2nn3c(C(F)(F)F)cc(-c4ccccc4)nc3c2Br)CC1	?	?	-25%	-16%	-33%[46.1 µM]	-8%
CC(=O)Nc1ccccc1OCC(=O)N(Cc1ccccc1)C(C)C	?	16µM*	?	-6%	3%	-25%
CCCCN(CC)CCCNC(=S)Nc1ccc2nc(N3CCN(CC)CC3)cc(C)c2c1	3.5µM*	?	0%	-19%	?	-17%
C/C(=N\Nc1nc(N2CCCCCC2)nc(N2CCCCCC2)n1)c1ccccc1	/	?	-22%	/	/	/
Cn1c(Sc2ccccc2Cl)c(C=O)c2ccccc21	-6%	3%	-5%	-25%	-25%	-15%
O=C(c1ccc(Cl)cc1)n1nc(-c2ccccc2)nc1NCc1ccco1	?	/	14%	-8%[7.34 µM]	6%[46.1 µM]	-8%[7.34 µM]
COC(=O)c1sccc1OCc1cccc(OC)c1	/	-20%	16%	/	/	/
CCN(CC)c1cc(C)c2cc(NC(=O)/C=C/c3cc(OC)c(OC)c(OC)c3)ccc2n1	?	/	-23%	1%[7.34 µM]	?	-6%[7.34 µM]
Oc1ccc2c(c1)OCC1(O)Cc3cc(O)c(O)cc3C21 (configuration not stated)	/	25µM*	-28%	270%	/	329%
N=c1n(CC(=O)c2ccc([N+](=O)[O-])cc2)c2ccccc2n1Cc1ccccc1Cl	?	-2%	28µM*	-15%	-11%	-16%
Cc1ccc(NC(=O)c2cc3c([nH]c2=O)CC(c2ccccc2)CC3=O)cc1 (configuration not stated)	/	/	/	44%	/	8%
Cc1cc(C(=O)Nc2cccc(S(=O)(=O)N3CCCCC3)c2)c2ccccc2n1	-20%	?	?	-4%	-21%	-8%
Cc1ccc(C)c(Cn2nnc3c(=O)[nH]c(C4CCN(C(=O)c5cccs5)CC4)nc32)c1	?	-8%	?	i	?	-21%
O=C(COc1ccc(Br)cc1)N1CCN(Cc2c[nH]c3ccccc23)CC1	?	-12%	-25%	14µM*	?	?
COc1ccc(N2CCN(/C(=N\S(=O)(=O)c3ccc(C)cc3)Nc3nc(C)cc(C)n3)CC2)cc1	-17%	-1%	23%	/	8.2µM*	/
SMILES	MARV entry inh	HCV inh	FMDV antiviral	VACV mCherry inh	LASV entry inh	VACV Venus inh
COc1ccccc1N1CCN(Cc2cc(COC(C)C)c3cccnc3c2O)CC1	4µM*	/	-16%	?	?	?
CCOc1ccc(NC(=O)CC2C(=O)N(c3ccc(C)cc3)C(=O)N2C2CCCCC2)cc1 (configuration not stated)	11%[46.1 µM]	/	46%	-24%	?	-18%
Cc1ccc(NC(=O)c2cc(-c3cccs3)nc3ccccc23)c(C)c1	?	/	?	-11%	5%[46.1 µM]	-2%
Cc1cc(N/N=C/c2ccc(Cl)cc2)nc(NCc2ccccc2)n1	?	35µM*	-14%	?	?	-11%
Cc1cc(CN(C)C(=O)c2cc(COc3ccc4ncccc4c3)on2)on1	?	2.8µM*	?	-3%	?	-14%
COc1cc(Cl)c(C)cc1NC(=O)Cn1c2ncccc2c(=O)n1-c1ccccc1	/	/	-9%	-6%[7.34 µM]	?	-3%[7.34 µM]
CC/C(=N\N1CCCCCC1)c1c(O)n(-c2ccc(C)cc2)c(=O)[nH]c1=O	11%	4%	0%	i	0.4µM*	-18%
COc1ccc(C(=O)Oc2ccc(F)cc2C(=O)/C=C/c2ccc(OC)c(OC)c2)cc1	-14%	-12%	40µM*	i	?	-14%
CCc1c(C)sc(NC(=O)CN2CCN(C(=O)c3ccco3)CC2)c1C(=O)OC	?	11µM*	?	-8%	3.5µM*	-18%
Cn1c(/C=N/Nc2nc3ccccc3[nH]2)nc2ccccc21	?	?	-23%	?	?	-11%
O=C(NCCN1Cc2ccccc2OC(c2ccccc2F)C1)c1cncs1 (configuration not stated)	/	/	-4%	-17%	/	2%
CN(C(=O)CSc1nc2ccccc2n1CC(=O)N(C)c1ccc(F)cc1)c1ccccc1	/	/	-15%	-3%	-22%[46.1 µM]	-6%
Cc1cc(C(=O)N/N=C/c2ccc([N+](=O)[O-])s2)c2ccccc2n1	?	11µM*	-16%	10µM*	?	28µM*
CCOC(=O)c1cnc2ccc(OCC)cc2c1N(C)Cc1ccccc1	?	11µM*	?	-13%	2%	-17%
O=[N+]([O-])c1c(Nc2cccc(O)c2)cc(Cl)c2nonc12	?	?	22µM*	?	?	?
COC(=O)c1ccccc1-c1c2ccc(=N)cc-2oc2cc(N)ccc12	?	?	0%	167%	7.9µM*	/
CC(=O)Nc1ccc(S(=O)(=O)N(Cc2ccccc2)Cc2ccccc2)cc1	/	/	11%	-7%	?	-8%
Cc1[nH]c2ccc(C(=O)OC(C)C(=O)N(C)c3ccccc3)cc2c1C (configuration not stated)	14%	?	-34%	?	5µM*	?
COc1ccccc1NC(=S)N(Cc1ccc(C)cc1)Cc1ccccn1	?	11%	0%	0%	-29%[46.1 µM]	-4%
C=CCc1ccccc1OCC(O)CN1CCN(c2ccccc2OC)CC1 (configuration not stated)	?	?	?	?	?	-13%
Cc1ccc(N(C(=O)CCC(=O)Nc2nccs2)C(C(=O)NC(C)(C)C)c2ccc(O)cc2)cc1 (configuration not stated)	8.9µM*	-15%	-17%	i	-15%[46.1 µM]	-7%
COc1cccc(/C=N/NC(=O)C(=O)N/N=C/c2cccc(OC)c2O)c1O	?	-14%	4%	-7%	?	2%
